Data: PubChem BioAssay (Tox21)
Results filed as inconclusive are left out. Active and inactive are the calls of the source. The call rests on the fitted dose curve; in most records, active means well fitted curve in the direction sought with a large enough effect in the repeat runs; inconclusive means weak or mixed curves; inactive means no such curve, though single readings can be large; an effect the other way counts as inactive or inconclusive.

How the values were obtained:
[1] = Human pregnane X receptor (PXR) small molecule agonists, qHTS cell viability counter screen (AID 1346977); further: nearly all actives have a fitted effect of over 50% in size; further: potency means the concentration at half of the fitted maximal effect
How it was run: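 HepG2 cells stably carrying the PXR-Luc reporter are cultured with 5% charcoal-stripped FBS and treated with compounds for 24hr. CellTiter-Fluor is added at 23hr and fluorescence is read after 1hr.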

[2] = Caspase-3/7 induction in HepG2 cells by small molecules, qHTS assay (AID 1346978); further: nearly all actives have a fitted effect of over 15% in size
How it was run: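 Wild-type HepG2 cells, 2,000/well, settled 5 hr at 37 C and 5% CO2, then compound-treated for 17 hr; caspase-3/7 activity read by luminescent Caspase-Glo 3/7 after 30 min at room temperature.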

[3] = Caspase-3/7 induction in CHO-K1 cells by small molecules, qHTS cell viability counter screen (AID 1346979); further: nearly all actives have a fitted effect of over 35% in size; further: potency means the concentration at half of the fitted maximal effect
How it was run: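 Seeding: 1,500 CHO-K1 cells/well. Rest: 5hr, 37C. Treatment: compounds in DMSO, 16hr. Read: CellTiter-Fluor, 1hr, fluorescence.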

[4] = Caspase-3/7 induction in CHO-K1 cells by small molecules, qHTS assay (AID 1346980); further: nearly all actives have a fitted effect of over 15% in size
How it was run: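 Wild-type CHO-K1 cells exposed to compounds for 17hr at 37 C, 5% CO2. Caspase-3/7 activity then measured by Caspase-Glo 3/7 luminescence after 30min at room temperature.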

[5] = Caspase-3/7 induction in HepG2 cells by small molecules, qHTS cell viability counter screen (AID 1346981); further: nearly all actives have a fitted effect of over 30% in size; further: potency means the concentration at half of the fitted maximal effect
How it was run: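 Cell viability is measured as a cytotoxicity counter screen alongside the Caspase-Glo 3/7 readout in identical wells. Wild-type HepG2 cells are treated with test compounds for 16 hr at 37 C before CellTiter-Fluor addition and a 1-hr incubation.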

[6] = molecular target: Nuclear receptor subfamily 1 group I member 2 (Rattus norvegicus) (UniProt Q9R1A7); test: Rat pregnane X receptor (rPXR) activation by small molecules, qHTS assay (AID 1346983); conditions: rPXR luciferase reporter cells, One-Glo luminescence, 24 h; max activation: stronger effect = higher value; further: nearly all actives have a fitted effect of over 20% in size; further: potency means the concentration at half of the fitted maximal effect
How it was run: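 Cell-based rPXR activation assay: rPXR cells, 2,000 per well, rested 5hr at 37 C, then exposed to compounds in DMSO for 24 hr at 37 C. Luciferase activity read by One-Glo luminescence after 30 min at room temperature.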

[7] = molecular target: Cytochrome P450 2D6 (Homo sapiens) (UniProt P10635); test: Cytochrome P450 Family 2 Subfamily D Member 6 (CYP2D6) small molecule antagonists: luciferase reporter qHTS assay (AID 1671196); further: nearly all actives have a fitted effect of over 50% in size; further: potency means the concentration at half of the fitted maximal effect
How it was run: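 Enzyme and proluciferin substrate were first combined with test chemical for 10 min at room temperature. Adding NADPH regeneration solution started a 1 h reaction, stopped with luciferin detection reagent and read by luminescence 20 min later.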

[8] = molecular target: Nuclear receptor subfamily 1 group I member 2 (Homo sapiens) (UniProt O75469); test: Human pregnane X receptor (PXR) small molecule agonists, qHTS assay (AID 1346982); further: nearly all actives have a fitted effect of over 35% in size; further: potency means the concentration at half of the fitted maximal effect
How it was run: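 Cells: HepG2 stably carrying PXR-Luc. Medium held 5% charcoal-stripped FBS. Compounds in DMSO added after 5 hr plating, incubated 24 hr, then luminescence quantified with ONE-Glo.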

[9] = molecular target: Nuclear receptor subfamily 1 group I member 2 (Homo sapiens) (UniProt O75469); test: CYP3A4 induction through human pregnane X receptor (PXR) by small molecules, qHTS assay (AID 1346984); further: nearly all actives have a fitted effect of over 40% in size; further: potency means the concentration at half of the fitted maximal effect
How it was run: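 Quantitative HTS in DPX-2 cells, i.e. HepG2 transfected with PXR response element and CYP3A4-promoter luciferase. Compounds in DMSO incubated 24hr at 37C; then P450-Glo CYP3A4 substrate, 3uM final, 3hr; One-Glo luminescence.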

[10] = molecular target: Nuclear receptor subfamily 1 group I member 2 (Homo sapiens) (UniProt O75469); test: Human pregnane X receptor (PXR) activation by small molecules, qHTS assay (AID 1346985); further: nearly all actives have a fitted effect of over 40% in size; further: potency means the concentration at half of the fitted maximal effect
How it was run: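 DPX-2 cells (HepG2 co-transfected with a PXR response element and a CYP3A4-promoter luciferase construct) were seeded at 2,000 per well, rested 5 hr at 37C, then exposed to DMSO-dissolved compounds for 24 hr. Activation was read as luciferase luminescence.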
On the % scale 0 is the no-effect control and ±100 the full control effect.

Sequence of Nuclear receptor subfamily 1 group I member 2 (Rattus norvegicus) (Q9R1A7 whole entry, looked up): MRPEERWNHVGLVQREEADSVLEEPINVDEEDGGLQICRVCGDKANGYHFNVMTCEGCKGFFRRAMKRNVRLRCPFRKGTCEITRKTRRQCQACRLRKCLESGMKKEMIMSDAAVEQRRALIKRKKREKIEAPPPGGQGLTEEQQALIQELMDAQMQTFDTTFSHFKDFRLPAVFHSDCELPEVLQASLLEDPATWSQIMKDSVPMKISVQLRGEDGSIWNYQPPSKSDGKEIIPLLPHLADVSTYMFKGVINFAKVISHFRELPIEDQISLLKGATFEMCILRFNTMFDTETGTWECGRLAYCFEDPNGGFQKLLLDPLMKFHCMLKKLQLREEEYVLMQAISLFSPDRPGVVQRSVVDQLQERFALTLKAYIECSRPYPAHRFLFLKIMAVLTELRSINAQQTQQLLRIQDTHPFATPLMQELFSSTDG
Sequence of Nuclear receptor subfamily 1 group I member 2 (Homo sapiens) (O75469 whole entry, looked up): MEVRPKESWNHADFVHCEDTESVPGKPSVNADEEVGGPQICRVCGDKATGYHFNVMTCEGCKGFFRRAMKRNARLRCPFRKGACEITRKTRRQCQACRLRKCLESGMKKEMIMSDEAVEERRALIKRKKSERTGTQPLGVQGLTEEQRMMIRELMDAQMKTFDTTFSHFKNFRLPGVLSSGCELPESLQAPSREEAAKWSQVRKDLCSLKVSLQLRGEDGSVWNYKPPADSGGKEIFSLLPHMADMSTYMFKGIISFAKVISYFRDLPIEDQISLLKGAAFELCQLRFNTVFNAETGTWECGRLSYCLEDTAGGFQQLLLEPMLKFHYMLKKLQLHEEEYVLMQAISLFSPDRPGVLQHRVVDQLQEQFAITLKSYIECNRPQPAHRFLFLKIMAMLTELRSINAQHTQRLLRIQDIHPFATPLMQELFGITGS
Sequence of Cytochrome P450 2D6 (Homo sapiens) (P10635 whole entry, looked up): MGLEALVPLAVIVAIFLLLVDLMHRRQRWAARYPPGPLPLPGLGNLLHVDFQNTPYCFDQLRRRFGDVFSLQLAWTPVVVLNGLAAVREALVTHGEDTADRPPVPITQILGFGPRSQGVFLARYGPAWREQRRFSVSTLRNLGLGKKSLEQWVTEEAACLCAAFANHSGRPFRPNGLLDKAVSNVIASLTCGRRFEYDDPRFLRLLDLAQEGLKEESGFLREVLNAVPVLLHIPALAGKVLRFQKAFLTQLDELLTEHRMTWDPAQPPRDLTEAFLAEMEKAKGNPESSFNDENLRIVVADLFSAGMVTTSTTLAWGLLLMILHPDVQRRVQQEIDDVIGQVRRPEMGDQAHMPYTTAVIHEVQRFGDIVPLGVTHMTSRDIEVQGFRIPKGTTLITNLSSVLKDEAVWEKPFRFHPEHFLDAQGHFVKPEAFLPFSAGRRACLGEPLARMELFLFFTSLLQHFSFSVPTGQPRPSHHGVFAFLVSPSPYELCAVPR

CCCc1ncc(C[n+]2ccccc2C)c(N)n1
inactive: Potency [1] | outcome [2] | Potency [3] | outcome [4] | Potency [5] | max activation [6] -3.34% | Potency [7]

OCCc1ccccn1
inactive: Potency [1] | outcome [2] | Potency [3] | outcome [4] | Potency [5] | Potency [8] | Potency [7]

CCCC(C)C(=O)OCC (stereo not given)
inactive: Potency [1] | outcome [2] | Potency [3] | outcome [4] | Potency [5] | Potency [8] | Potency [7]

NC(=O)N[C@@H](CCC(=O)O)C(=O)O
inactive: Potency [1] | outcome [2] | Potency [3] | outcome [4] | Potency [5] | max activation [6] -3.04% | Potency [9] | Potency [10] | Potency [7]

O=C(c1ccccc1)C1(O)CCCCC1
inactive: Potency [1] | outcome [2] | Potency [3] | outcome [4] | Potency [5] | Potency [8] | Potency [7]

O=C(O)CNC(=O)c1ccccc1
inactive: Potency [1] | outcome [2] | Potency [3] | outcome [4] | Potency [5] | max activation [6] -5.13% | Potency [9] | Potency [10] | Potency [7]

CC[N+](CC)(CC)CCOc1cccc(OCC[N+](CC)(CC)CC)c1OCC[N+](CC)(CC)CC
inactive: Potency [1] | outcome [2] | Potency [3] | outcome [4] | Potency [5] | max activation [6] -1.52% | Potency [9] | Potency [10] | Potency [7]

c1ccc2sc(SN3CCOCC3)nc2c1
active: Potency [6] 28.2 µM | Potency [10] 10 µM
inactive: Potency [1] | outcome [2] | Potency [3] | outcome [4] | Potency [5] | Potency [9]

CCOc1ccc2nc(S(N)(=O)=O)sc2c1
inactive: Potency [1] | outcome [2] | Potency [3] | Potency [5] | Potency [7]

CN1CC(=O)N/C1=N/C(=O)Nc1cccc(Cl)c1
inactive: Potency [1] | outcome [2] | outcome [4] | Potency [5] | Potency [9] | Potency [10]
active: Potency [8] 13.3 µM

CCO[Si](OCC)(OCC)c1ccccc1
inactive: Potency [1] | outcome [2] | outcome [4] | Potency [5] | Potency [8] | Potency [7]

C=CCOCC(O)CO (stereo not given)
inactive: Potency [1] | outcome [2] | Potency [3] | outcome [4] | Potency [5] | Potency [7]

CC1=C(C/C=C(\C)CCC[C@H](C)CCC[C@H](C)CCCC(C)C)C(=O)c2ccccc2C1=O
active: Potency [9] 11.2 µM
inactive: Potency [1] | outcome [2] | outcome [4] | Potency [5] | Potency [8] | max activation [6] -2.63% | Potency [10]

CC(=O)c1ccccc1[N+](=O)[O-]
inactive: Potency [1] | outcome [2] | Potency [3] | outcome [4] | Potency [5] | Potency [7]

CC(CC=O)CC(C)(C)C (stereo not given)
inactive: Potency [1] | outcome [2] | Potency [3] | outcome [4] | Potency [5] | Potency [7]

[O-][n+]1cccc(CO)c1
inactive: Potency [1] | outcome [2] | outcome [4] | Potency [5] | Potency [8] | max activation [6] -1.15% | Potency [9] | Potency [10] | Potency [7]

CCN1CCOCC1
active: Potency [7] 6.21 µM
inactive: Potency [1] | outcome [2] | Potency [3] | outcome [4] | Potency [5]

Clc1cc(Cl)c(Cl)nc1Cl
inactive: Potency [1] | outcome [2] | outcome [4] | Potency [5] | Potency [8]

CCC1C(=O)OCC1Cc1cncn1C (stereo not given)
inactive: Potency [1] | outcome [2] | outcome [4] | Potency [5] | Potency [8] | max activation [6] -2.44% | Potency [9] | Potency [10] | Potency [7]

CC(C#N)(CCC(=O)O)N=NC(C)(C#N)CCC(=O)O (stereo not given)
inactive: Potency [1] | outcome [2] | Potency [3] | outcome [4] | Potency [5] | Potency [7]

CCN(CC#N)c1cccc(C)c1
inactive: Potency [1] | outcome [2] | outcome [4] | Potency [5]

CNCCO
inactive: Potency [1] | outcome [2] | Potency [3] | outcome [4] | Potency [5] | Potency [7]

FB(F)F
inactive: Potency [1] | outcome [2] | Potency [3] | outcome [4] | Potency [7]

C=CN1CCCCCC1=O
inactive: Potency [1] | outcome [2] | Potency [3] | outcome [4] | Potency [5] | Potency [7]

CC1=NN(c2cc(S(=O)(=O)O)ccc2Cl)C(=O)C1N=Nc1ccccc1 (stereo not given)
inactive: outcome [2] | outcome [4] | Potency [7]
active: Potency [1] 61.1 µM | Potency [3] 54.5 µM | Potency [5] 54.5 µM

CCCCN(CCC(=O)OCC)C(C)=O
inactive: Potency [1] | outcome [2] | Potency [3] | outcome [4] | Potency [5] | Potency [7]

Cc1ccc(C(=O)c2ccccc2)cc1
inactive: Potency [1] | outcome [2] | outcome [4] | Potency [5] | Potency [8]
